Bioassay records (PubChem BioAssay)
The list is not random: actives were taken first. Their share in the collection is about 12%.
BAZ2B inh: BAZ2B (human) inhibition | Q9UIF8 | AlphaScreen BAZ2B-H3K14Ac peptide displacement | Potency, µM (titrated, usually from 114 µM), for the others: at the highest dose activity change, negative = inhibition, actives largely listed as inhibitors | actives 4.4% (n = 360,000); note: % is set by controls: 0 for no effect and ±100 for the full control effect; nearly all actives have a fitted effect of over 60% in size
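Compounds, titrated to a top concentration of 110 uM, were incubated 30 min at room temperature with preformed BAZ2B/acetyl-K14 H3 peptide complex (50 nM each). Proximity signal was measured by AlphaScreen after 20 min with beads.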
JMJD2A Tudor inh: blocks the human JMJD2A Tudor domain; O75164; AlphaScreen JMJD2A-Tudor / H3K4me3 peptide binding; Potency, µM (titrated, usually from 114 µM), without a hit: top-dose activity change, negative = inhibition, most hits filed as inhibitors; actives 4.4% (n = 390,000); note: % is set by controls: 0 for no effect and ±100 for the full control effect; nearly all actives have a fitted effect of over 50% in size
HP1b chromo inh: blocks HP1-beta chromodomain binding to methylated histone tails; P83916; AlphaScreen HP1-beta / biotin-H3K9me3 peptide binding; Potency, µM (top dose mostly 114 µM), inactives show at the highest dose activity change, negative = inhibition, most hits filed as inhibitors; actives 0.56% (n = 390,000); AID 540317; note: nearly all actives have a fitted effect of over 70% in size
Target sequence (P83916 whole entry, looked up): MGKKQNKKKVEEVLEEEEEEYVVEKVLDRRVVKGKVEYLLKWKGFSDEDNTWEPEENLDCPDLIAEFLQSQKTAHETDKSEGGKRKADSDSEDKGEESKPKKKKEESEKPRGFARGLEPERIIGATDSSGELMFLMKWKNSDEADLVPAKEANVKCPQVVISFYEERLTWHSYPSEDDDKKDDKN
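HP1-beta protein (50 nM final) preincubated 30 min at room temperature with biotinylated H3(1-18)K9me3 peptide (50 nM) in PBS pH 7.4, 0.01% Tween-20, then compound added for 30 min. AlphaScreen streptavidin donor/nickel chelate acceptor beads (10 ug/mL final), 30 min dark, luminescence read.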
PLK1 PBD block: PLK1 (human) polo-box domain binding inhibition; P53350; Plk1 PBD binding of FITC phosphopeptide, fluorescence polarization; Potency, µM, for inactives: max response, negative = inhibition, actives largely listed as inhibitors; actives 2.8% (n = 360,000); AID 720504; note: series mostly up to about 57 µM; % is set by controls: 0 for no effect and ±100 for the full control effect; nearly all actives have a fitted effect of over 65% in size
Sfp inh: blocks B. subtilis Sfp PPTase activity. Potency, µM, for inactives: largest response in the series, negative = inhibition, most hits filed as inhibitors. Biochemical Sfp PPTase activity, qHTS. Q9F4F7. actives 3.5% (n = 310,000);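 note: the enzyme is Sfp with the accession as filed and its product quenches rhodamine fluorescence; 0% = enzyme reaction without inhibitor and -100% = no enzyme wells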
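Buffer: 50 mM Hepes-Na pH 7.6, 10 mM MgCl2, 0.01% Nonidet P-40, 0.01% BSA. Enzyme 15 nM, pre-exposed to compound 15 min; substrates then added and fluorescence change tracked over 30 min.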
G9a block: G9a (human) methyltransferase inhibition; Q96KQ7; G9a H3K9 monomethylation, AlphaScreen, 2 h; Potency, µM (titrated, usually from 102 µM), inactives show at the highest dose activity, negative = inhibition, most hits filed as inhibitors; actives 8.8% (n = 350,000); AID 504332; note: % is set by controls: 0 for no effect and ±100 for the full control effect; nearly all actives have a fitted effect of over 75% in size
Target sequence (Q96KQ7 913-1193 limits assumed): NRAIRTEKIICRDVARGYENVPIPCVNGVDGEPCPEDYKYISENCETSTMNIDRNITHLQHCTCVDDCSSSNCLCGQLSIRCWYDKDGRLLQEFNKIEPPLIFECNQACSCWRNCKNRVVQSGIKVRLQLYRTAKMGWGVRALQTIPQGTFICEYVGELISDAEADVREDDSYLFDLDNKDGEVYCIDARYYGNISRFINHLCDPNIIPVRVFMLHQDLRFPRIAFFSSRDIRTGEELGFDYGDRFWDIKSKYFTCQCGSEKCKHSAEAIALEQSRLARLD
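Signal arises when biotinylated H3K9 peptide, once monomethylated, bridges streptavidin donor and antibody-captured acceptor beads. Enzyme at 20 nM was preincubated 15 min with test compounds; peptide 500 nM and SAM 20 uM then reacted for 2 h.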
* hit, by the source's call; [ ] = dose if it differs, or a comment. Calls come from the whole dose curve; as a rule, active = well fitted curve in the direction sought with a large enough effect; inconclusive = small, poorly fitted or top-dose-only effect, or another doubt; inactive = no such curve, though single readings can be large; an effect the other way counts as inactive or inconclusive. Potency is the fitted concentration of half-maximal effect.

Results for COCCCNC(=O)c1cc2n(n1)CCCN(Cc1ccc(C)cc1)C2=O ?
BAZ2B inh: -2%; JMJD2A Tudor inh: 3%; HP1b chromo inh: 22%; G9a block: 2%[12.7 µM]

How did COc1ccc(-c2cc(C3C4C=CCC(C)C4C(=O)N3Cc3ccccc3)ccc2F)cc1OC (stereo not given) do in these assays?
JMJD2A Tudor inh: -36%; HP1b chromo inh: 15%; Sfp inh: -19%

Results for COc1ccc2ccccc2c1CNC(C)CCc1ccccc1 (stereo not given) ?
BAZ2B inh: -15%; JMJD2A Tudor inh: 79µM*; HP1b chromo inh: -1%; PLK1 PBD block: -10%; Sfp inh: -17%

Results for Cc1ccc2oc(C(=O)N(Cc3sccc3C)C3CCS(=O)(=O)C3)c(C)c2c1 (stereo not given) ?
BAZ2B inh: -15%; JMJD2A Tudor inh: -33%; HP1b chromo inh: 9%; G9a block: -35%[59 µM]

How did O=C(CSc1nnc(-c2ccccn2)n1Cc1ccco1)c1ccc(-c2ccccc2)cc1 do in these assays?
BAZ2B inh: -4%; JMJD2A Tudor inh: -31%; HP1b chromo inh: 5%; PLK1 PBD block: -24%; Sfp inh: -26%; G9a block: 45µM*

How did Cc1ccc(S(=O)(=O)NNC(=O)c2snnc2C)cc1 do in these assays?
BAZ2B inh: 2%; JMJD2A Tudor inh: 79µM*; HP1b chromo inh: 9%; PLK1 PBD block: 1%; Sfp inh: inconclusive; G9a block: 10µM*

How did COc1cc(OC)c2c(=O)cc(-c3ccccc3)oc2c1 do in these assays?
BAZ2B inh: -16%; JMJD2A Tudor inh: -14%; HP1b chromo inh: 38%; PLK1 PBD block: 1%; Sfp inh: 10%; G9a block: -37%[59 µM]

Results for Cc1ccc(C(=O)NCC(=O)OCC(=O)NCCc2ccccc2)s1 ?
BAZ2B inh: inconclusive; JMJD2A Tudor inh: 50µM*; HP1b chromo inh: -8%; PLK1 PBD block: 27µM*; Sfp inh: 9%; G9a block: -9%

What do the screens show for `CCn1c(=O)n(CC)c2cc(N3CCCC3)c(NC(=O)Nc3cc(C)cc(C)c3)cc21`?
BAZ2B inh: -5%; JMJD2A Tudor inh: -10%; HP1b chromo inh: 43%; G9a block: 3%[59 µM]

What do the screens show for `O=C(CCc1nc2ccccc2s1)NC1CCOC1=O` (stereo not given)?
BAZ2B inh: 14%; JMJD2A Tudor inh: -9%[11.4 µM]; HP1b chromo inh: -11%; PLK1 PBD block: 24µM*; Sfp inh: 12%; G9a block: 40%[59 µM]

Results for CCOC(=O)C1=C(C)NC(=S)N(C=O)C1c1ccccc1 (stereo not given) ?
BAZ2B inh: -20%; JMJD2A Tudor inh: -10%; HP1b chromo inh: 18%; PLK1 PBD block: -7%; Sfp inh: 12%; G9a block: -21%

How did CCCCc1ccc(C(=O)Nc2ccc3nc(N(CC)CC)cc(C)c3c2)cc1 do in these assays?
BAZ2B inh: 14%; JMJD2A Tudor inh: 5%; HP1b chromo inh: 69%; G9a block: 30%[59 µM]

Results for O=C(NNc1nc(-c2ccccc2)cs1)c1ccc(F)cc1 ?
BAZ2B inh: -29%; JMJD2A Tudor inh: -19%; HP1b chromo inh: 18%; PLK1 PBD block: -3%; Sfp inh: inconclusive; G9a block: 20µM*

Results for CCOC(=O)c1ccc(S(=O)(=O)N2CCN(C3CCCC3)CC2)cc1 ?
BAZ2B inh: -19%; JMJD2A Tudor inh: -14%; HP1b chromo inh: 20%; PLK1 PBD block: -5%; Sfp inh: 18µM*; G9a block: -10%

Results for CC1=CC(c2ccccc2)n2nc(N3C(=O)C4CC=CCC4C3=O)nc2N1 (stereo not given) ?
BAZ2B inh: -35%; JMJD2A Tudor inh: -33%; HP1b chromo inh: 23%; PLK1 PBD block: -7%; Sfp inh: 9%; G9a block: 25µM*

What do the screens show for `O=C(NCC(c1ccco1)N1CCCCC1)c1cc2c(s1)CCCC2` (stereo not given)?
BAZ2B inh: 2%; JMJD2A Tudor inh: -18%; HP1b chromo inh: 24%; PLK1 PBD block: -2%; G9a block: 22%[12.7 µM]

Results for CCCCCCCCCCOC(=O)Cn1c(COc2cccc(C)c2)[n+](C)c2ccccc21 ?
BAZ2B inh: -7%; JMJD2A Tudor inh: -30%; HP1b chromo inh: 44%; PLK1 PBD block: -17%; Sfp inh: 56µM*; G9a block: 23%[0.501 µM]

What do the screens show for `Nc1ccc(S(=O)(=O)Nc2ccc(S(N)(=O)=O)cc2)cc1`?
BAZ2B inh: 7%; JMJD2A Tudor inh: -6%; HP1b chromo inh: -3%; PLK1 PBD block: -9%; Sfp inh: 6%; G9a block: 13%[2.33 µM]

What do the screens show for `COc1ccc(OC)c(CCNC(=O)C(C)n2nc(C)c3c(C)n(-c4ccccc4)nc3c2=O)c1` (stereo not given)?
BAZ2B inh: -26%; JMJD2A Tudor inh: inconclusive; HP1b chromo inh: 9%; PLK1 PBD block: 27µM*; Sfp inh: 16%; G9a block: 49%

Results for C=C1CCC[C@]2(C)C[C@H]3OC(=O)C(CNC(C)(CO)CO)[C@H]3CC12 (stereo not given in full) ?
BAZ2B inh: 2%; JMJD2A Tudor inh: 2%; HP1b chromo inh: 45%; PLK1 PBD block: -7%; Sfp inh: 1%; G9a block: 31%

Results for CCCCn1nnc(NC(=O)c2ccc(-c3ccccc3[N+](=O)[O-])o2)n1 ?
BAZ2B inh: -24%; JMJD2A Tudor inh: -20%; HP1b chromo inh: 11%; PLK1 PBD block: -3%; Sfp inh: 14%; G9a block: inconclusive

How did Cc1cc[n+](-c2nc3ccccc3nc2C(=C=[N-])C#N)cc1 do in these assays?
BAZ2B inh: -6%; JMJD2A Tudor inh: -12%; HP1b chromo inh: 20%; PLK1 PBD block: -9%; Sfp inh: -29%; G9a block: 50µM*

What do the screens show for `CCOC(=O)c1cnc2c(OC)cccc2c1N1CCN(c2ccc(OC)cc2)CC1`?
BAZ2B inh: 11µM*; JMJD2A Tudor inh: -17%[11.4 µM]; HP1b chromo inh: inconclusive; PLK1 PBD block: 24µM*; Sfp inh: inconclusive; G9a block: inconclusive

Results for O=S(=O)(Nc1ccc(N2CCCCC2)cc1)c1ccccc1F ?
BAZ2B inh: 50µM*; JMJD2A Tudor inh: inconclusive; HP1b chromo inh: inconclusive; PLK1 PBD block: -8%; Sfp inh: 0%; G9a block: 40µM*

How did O=C(O)c1cccc2c1-c1ccccc1/C2=N\Nc1ccccc1 do in these assays?
BAZ2B inh: -31%; JMJD2A Tudor inh: inconclusive; HP1b chromo inh: 22%; PLK1 PBD block: 38µM*; Sfp inh: 13µM*; G9a block: 50µM*

How did COc1ccccc1N1CCN(C2CCCN(C(=O)CN3CCCCC3=O)C2)CC1 (stereo not given) do in these assays?
BAZ2B inh: 19%; JMJD2A Tudor inh: -4%; HP1b chromo inh: 20%; PLK1 PBD block: 0%; Sfp inh: 5%

How did Cc1ccc(Cn2ccn(Cc3ccccc3F)c(=O)c2=O)cc1 do in these assays?
BAZ2B inh: -5%; JMJD2A Tudor inh: -18%; HP1b chromo inh: 29%; G9a block: -4%[59 µM]

What do the screens show for `C=CCn1c(SCC#N)nc2ccc(Cl)cc2c1=O`?
JMJD2A Tudor inh: 7%[57.1 µM]; HP1b chromo inh: 21%[57 µM]

Results for CCN(CCCNC(=O)c1cc(Nc2ccc(OC)cc2OC)nc2ccccc12)c1cccc(C)c1 ?
JMJD2A Tudor inh: inconclusive; HP1b chromo inh: -20%; G9a block: inconclusive
